# Literature values in PubChem BioAssay AID977611.
# Hit rate of the full screen: of about 3,900 compounds, about 3,900 (100%) were called active. The limit is not given here; nearly all actives have Kd up to about 4200 µM. So high a share suggests a set chosen from earlier hits. The list shows a part of the results. Positions of bridges follow the written chain, without caps; N, C: chain ends. Bridge positions count the residues as written; N and C are the ends. Non-standard residues stand in square brackets, D forms with d. Square brackets hold non-standard residues; d marks the D form. Residues, ends and D or L forms follow the SMILES beside them. Peptide text beside a SMILES is read from it. Orn(CH(NH2)2) = NC(N)NCCC[C@H](N)C(=O)O
# Assay: PubChem AID 977611
# Conditions: PDB protein-ligand complexes, literature Kd
smiles,measurement,setting,value
OC[C@H]1CNC[C@@H](O[C@H]2O[C@H](CO)[C@@H](O)[C@H](O)[C@@H]2O)[C@@H]1O,Kd,"protein: GLYCOSYL HYDROLASE FAMILY 71 BxGH99, PDB entry 4v27",217 nM (active)
OC[C@H]1O[C@H](O[C@H]2[C@@H](O)[C@@H](CO)O[C@@H](O[C@H]3[C@H](O)[C@@H](O)[C@H](O)O[C@@H]3CO)[C@@H]2O)[C@H](O)[C@@H](O)[C@H]1O,Kd,"protein: PA-I GALACTOPHILIC LECTIN, PDB entry 2vxj",68000 nM (active)
O=P(O)(O)OC[C@H]1OC(O[C@@H]2O[C@H](CO)[C@@H](O)[C@H](O)[C@H]2O)[C@H](O)[C@@H](O)[C@@H]1O (some centres not stated),Kd,"protein: trehalose operon repressor, PDB entry 1BYK",10000 nM (active)
CC(=O)N[C@@H](C)C(=O)N[C@@H](CC(C)C)C(=O)N[C@H]1CSSC[C@@H](C(=O)N[C@@H](CCC(N)=O)C(=O)N[C@@H](Cc2ccccc2)C(=O)N[C@H](C(=O)N[C@@H](CCC(=O)O)C(N)=O)C(C)C)NC(=O)[C@H](Cc2ccc(O)cc2)NC(=O)[C@H](Cc2c[nH]c3ccccc23)NC(=O)[C@H](CCCNC(N)N)NC(=O)[C@H](CC(=O)O)NC(=O)[C@H](C(C)C)NC(=O)[C@H](CCCNC(N)N)NC(=O)[C@@H]2CCCN2C(=O)[C@H](CC(=O)O)NC(=O)[C@H](CC(=O)O)NC1=O (Ac-ALCDDP[Orn(CH(NH2)2)]VD[Orn(CH(NH2)2)]WYCQFVE-NH2; disulfide 3-13),Kd,"protein: des-gla factor viia (heavy chain), PDB entry 1dva",8.5 nM (active)
CC(C)C[C@H]1NC(=O)[C@@H](Cc2c[nH]c3ccccc23)NC(=O)[C@@H](CCC(N)=O)NC(=O)[C@@H](Cc2c[nH]c3ccccc23)NC(=O)[C@@H](CCC(=O)O)NC(=O)[C@H]2CCCN2C(=O)[C@@H](Cc2ccc(O)cc2)NC(=O)[C@@H](CC(=O)O)NC(=O)[C@H](NC(=O)[C@@H](C)NC(=O)CNC(=O)[C@H](N)CCCCN)CSSC[C@H](C(=O)N[C@H](C)C(=O)N[C@H](C)C(=O)O)NC1=O,Kd,"protein: gp41 N-peptide, PDB entry 2r5b",2.5 nM (active)
same,Kd,"protein: gp41 N-peptide, PDB entry 2r5d",0.07 nM (active)
C[C@@H]1NC(=O)[C@@H]2CSSC[C@H](NC(=O)CN)C(=O)N[C@@H](CSSC[C@@H](C(N)=O)NC(=O)[C@H](CCCNC(N)N)NC(=O)[C@H](Cc3c[nH]c4ccccc34)NC1=O)C(=O)N[C@@H](CO)C(=O)N[C@@H](CC(=O)O)C(=O)N1CCC[C@H]1C(=O)N[C@@H](CCCNC(N)N)C(=O)N2,Kd,"protein: A-AChBP, PDB entry 2byp",0.88 nM (active)
"CC[C@H](C)[C@H](NC(C)=O)C(=O)N[C@@H](CO)C(=O)N[C@@H]1C(=O)N[C@@H](CCCN=C(N)N)C(=O)N[C@H]2CCCCNC(=O)CC[C@@H](C(=O)O)NC(=O)[C@@H]3CCC(=O)OC[C@H](NC(=O)[C@@H]4CCCN4C(=O)[C@H](Cc4ccc(O)cc4)NC2=O)C(=O)N[C@@H](CC(=O)O[C@@H]1C)C(=O)N[C@@H](Cc1c[nH]c2ccccc12)C(=O)N3 (Ac-ISTRKYPSDWEE-OH; ester 3-9, 8-11; lactam 5-12)",Kd,"protein: Bovine Cationic trypsin, PDB entry 4ktu",685 nM (active)
"CC(C)C[C@H](NC(=O)[C@@H]1CSSC[C@@H]2NC(=O)[C@H](CC(N)=O)NC(=O)[C@@H](N)CSSC[C@H](NC(=O)[C@H](CC(C)C)NC(=O)[C@H](Cc3ccccc3)NC(=O)[C@H]([C@@H](C)O)NC(=O)[C@H](CCC(=O)O)NC(=O)[C@@H]3CCCN3C(=O)[C@H](C)NC(=O)[C@H](CCCCN)NC2=O)C(=O)N[C@@H](Cc2ccc(O)cc2)C(=O)N[C@@H](Cc2c[nH]c3ccccc23)C(=O)N[C@@H](CCCNC(N)N)C(=O)N1)C(=O)N[C@@H](CCC(N)=O)C(=O)N[C@@H](Cc1c[nH]cn1)C(N)=O (H-CNCKAPETFLCYW[Orn(CH(NH2)2)]CLQH-NH2; disulfide 1-11, 3-15)",Kd,"protein: E3 ubiquitin-protein ligase Mdm2, PDB entry 3iux",25.1 nM (active)
CC[C@H](C)[C@H](N)C(=O)N[C@H](C(=O)NCC(=O)NCC(=O)N[C@H]1CSSC[C@@H](C(=O)O)NC(=O)[C@H](CCC(=O)O)NC(=O)[C@H](CCC(=O)O)NC(=O)[C@H](CCCN=C(N)N)NC(=O)[C@H](CC(=O)O)NC(=O)[C@H](CCSC)NC(=O)[C@H](Cc2c[nH]c3ccccc23)NC(=O)[C@H](Cc2ccc(O)cc2)NC(=O)[C@@H]2CCCN2C1=O)[C@@H](C)CC (H-IIGGCPYWMDREEC-OH; disulfide 5-14),Kd,"protein: Hepatocyte growth factor HGF-Beta V495, PDB entry 4o3u",400 nM (active)
N#Cc1c(O)c2c(-c3ccc(-c4ccccc4O)cc3)c(Cl)sc2[nH]c1=O,Kd,"protein: 5'-AMP-activated protein kinase catalytic subunit AMPK alpha1-belta1-gamma1, PDB entry 4qfr",7.4 nM (active)
N#Cc1c(O)c2c(-c3ccc(Br)cc3)c(Br)sc2[nH]c1=O,Kd,"protein: 5'-AMP-activated protein kinase catalytic subunit AMPK alpha1-belta1-gamma1, PDB entry 4qfs",900 nM (active)
Cc1nc2c(=O)[nH]c(=O)[nH]c2n(C[C@H](O)[C@H](O)[C@H](O)CO)c1=O,Kd,"protein: Major histocompatibility complex class I-related gene protein, PDB entry 4l4v",1650 nM (active)
CCNc1cc2c(cc1C)C(c1ccccc1C(=O)OCC)c1cc(C)c(NCC)cc1O2,Kd,"protein: Putative regulatory protein, PDB entry 3vvz",26400 nM (active)
C[C@@H](O)CN1CC2=C(C1)c1ccccc1Nc1ccccc12,Kd,"protein: Renin, PDB entry 4gj9",500000 nM (active)
CC[C@H](C)[C@H](NC(=O)CNC(=O)[C@H](CCC(N)=O)NC(=O)[C@@H](NC(=O)[C@H](CC(N)=O)NC(=O)[C@@H](N)CC(=O)O)[C@@H](C)CC)C(=O)N[C@H](C(=O)N[C@@H](CCCCN)C(=O)N1CCC[C@H]1C(=O)N[C@@H](C)C(=O)N[C@H](C(=O)N[C@@H](CCCNC(N)N)C(=O)N[C@@H](CCCNC(N)N)C(=O)N[C@@H](CC(C)C)C(=O)N[C@@H](C)C(=O)N[C@@H](CCCNC(N)N)C(=O)N[C@@H](CCCNC(N)N)C(=O)NCC(=O)O)[C@@H](C)CC)[C@@H](C)O (H-DNIQGITKPAI[Orn(CH(NH2)2)][Orn(CH(NH2)2)]LA[Orn(CH(NH2)2)][Orn(CH(NH2)2)]G-OH),Kd,"protein: Histone-binding protein RBBP7, PDB entry 3cfv",900 nM (active)
CC[C@H](C)[C@H](NC(=O)CNC(=O)[C@@H](N)CCC(N)=O)C(=O)N[C@H](C(=O)N[C@@H](CCCCN)C(=O)N1CCC[C@H]1C(=O)N[C@@H](C)C(=O)N[C@H](C(=O)N[C@@H](CCCNC(N)N)C(=O)N[C@@H](CCCNC(N)N)C(=O)N[C@@H](CC(C)C)C(=O)N[C@@H](C)C(=O)N[C@@H](CCCNC(N)N)C(=O)N[C@@H](CCCNC(N)N)C(=O)NCC(=O)O)[C@@H](C)CC)[C@@H](C)O (H-QGITKPAI[Orn(CH(NH2)2)][Orn(CH(NH2)2)]LA[Orn(CH(NH2)2)][Orn(CH(NH2)2)]G-OH),Kd,"protein: Histone-binding protein RBBP7, PDB entry 3cfs",1100 nM (active)
